In PubChem BioAssay AID2098 (Broad Institute, 2009):
The campaign covered roughly 300,000 compounds. About 2,300 (0.77%) were called active.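 Rule for the calls: active = more than half of replicate wells show activity change below -50%, luminescence cut by over half; inconclusive = some wells, but at most half, below -50%; inactive = no replicate well below -50%.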 Shown is part of a subset that was picked to be rich in actives.

experiment: blocking HSF1-driven luciferase expression – cell-based, NIH3T3, luminescence, primary screen (AID 2098); conditions: NIH3T3-HGL HSE-luciferase, MG132-induced, luminescence 8 h; active compounds read low; screened at 7.5 µM (by protocol);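 note: luciferase reports HSF-1 transcriptional activity via heat shock element; 0% = median of DMSO wells and -100% = zero luminescence signal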

Activity change, negative = inhibition, inactive:
CCCCn1c(N)c(N(CC(C)C)C(=O)c2ccc(Br)o2)c(=O)[nH]c1=O 4.02%
O=C(Cc1ccc(Br)cc1)NCCc1ccccc1 3.74%
O=C(NNS(=O)(=O)c1ccc(F)cc1)c1cnccn1 4.99%
Cc1ccc(C)c(OCCC(=O)OCC(=O)NC(=O)NCc2ccccc2)c1 -6.76%
Cc1ccc(C2(C)NC(=O)N(CC(=O)Nc3ccccc3C(=O)N3CCCCC3)C2=O)cc1 (stereo not given) 10.1%
CC1COc2ccccc2N1S(=O)(=O)c1ccccc1 (stereo not given) -6.19%
CC1COc2ccccc2N1C(=O)c1cccnc1Cl (stereo not given) -2.12%
Cc1ccc(S(=O)(=O)NC(C)C(=O)NCc2ccc(Cl)cc2)cc1 (stereo not given) -3.78%
Cc1cc(=O)oc2cc(NC(=O)C(C)Oc3ccccc3)ccc12 (stereo not given) 1.47%
Cc1ccc(C(=O)N/N=C/c2cccc3ccccc23)cn1 2.62%
COc1ccc(N(CC(=O)NC2CCCCC2)S(=O)(=O)c2c(C)[nH]c(=O)[nH]c2=O)cc1 4.32%
COc1ccc(OCc2cccc(C(=O)N3CCCC3)c2)cc1 -11%
O=C(NC1CC1)C1=C[C@H](c2coc3ccccc3c2=O)C[C@H](OCCCCO)O1 -5.11%
O=C(Nc1c(Br)cc2c(c1Br)Cc1ccccc1-2)C(F)(F)F -5.38%
COc1ccc(NS(=O)(=O)c2ccc(C)c(C(=O)N(C)Cc3ccc(OC)cc3OC)c2)cc1 -0.123%
CC(=NCc1ccco1)c1c(C(F)(F)F)[nH]n(-c2nc3ccccc3s2)c1=O -32.4%
CN(CC(=O)Nc1ccccc1Cl)C(=O)COc1cccc2c1OC(C)(C)C2 4.06%
COC(=O)c1sc(NC(=O)c2ccc(OC)cc2OC)nc1C -40.1%
Cc1ccc(S(=O)(=O)CCC(=O)OCC(=O)N(C)C2CCS(=O)(=O)C2)cc1 (stereo not given) -3.16%
CCOc1ccc(C(=O)Nc2cc(Cl)ccc2-n2cncn2)cc1OC -3.95%
COc1ccc(C(=O)c2c3ccc([N+](=O)[O-])cc3[n+]([O-])n2CCCN)cc1 13.3%
COCCCNC(=S)N1CCCC(c2nc3cc(C)c(C)cc3[nH]2)C1 (stereo not given) 5.14%
Cc1ccc(S(=O)(=O)NCCC(=O)OCC(=O)N(C)c2ccccc2)cc1 7.6%
Cc1ccnc(NS(=O)(=O)c2ccc(NC(=O)c3oc4ccccc4c3C)cc2)n1 -1.33%
Cc1ccc(NC(=O)/C(=C/c2ccc([N+](=O)[O-])cc2)NC(=O)c2ccccc2)cc1 -1.77%
CN(Cc1ccccc1F)C(=O)C(Cc1ccccc1)NC(=O)c1ccccc1 (stereo not given) 1.87%
COC(=O)c1ccc(NS(=O)(=O)c2cc3c4c(c2)C(C)C(=O)N4CCC3)cc1 (stereo not given) -0.43%
Cc1cc2oc3ccc(NCCC4CCCN4C)cc3c(=O)c2cc1C (stereo not given) 6.14%
CCOc1ccc(NS(=O)(=O)c2ccc(C(=O)NC3CCN(Cc4ccccc4)CC3)cc2)cc1 -0.719%
c1ccc(C[C@H]2CNCCN2CCC23CC4CC(CC(C4)C2)C3)cc1 0.124%
C=CCn1c(C)cc(C(=O)CN2C(=O)c3ccccc3C2=O)c1C 8.2%
Clc1ccc(Nc2ccc3ccccc3n2)cc1 6.43%
COc1ccc(S(=O)(=O)N(C)CC(=O)N2CCCC2)cc1 0.377%
O=C(c1cc(-c2ccco2)nc2ccccc12)N(Cc1nnc(-c2ccc(Cl)cc2)o1)C1CC1 8.92%
Nc1ccc(C(=O)N2CCN(S(=O)(=O)c3ccc(Cl)cc3)CC2)cc1[N+](=O)[O-] 3.46%
COc1cc(C(=O)N(C)Cc2cccc(OC)c2OC)ccc1OCC(=O)Nc1cccc(C(F)(F)F)c1 -3.36%
O=C(NCc1cccs1)C1CCN(S(=O)(=O)c2ccc(Cl)cc2)CC1 4.22%
COc1cc(C2C(C(=O)c3cccs3)=C(O)C(=O)N2CCN2CCOCC2)ccc1OCCC(C)C (stereo not given) -1.71%
CN(C(=O)COC(=O)c1ccc(Br)o1)c1c(N)n(Cc2ccccc2)c(=O)[nH]c1=O -3.83%
Nc1cccnc1Sc1ccccc1 -0.323%
Cc1c(NC(=O)CN(C)CC(=O)Nc2ccc(F)c(F)c2F)c(=O)n(-c2ccccc2)n1C 1.95%
C=CCOc1ccc(/C=C/C(=O)OC(C)C(=O)Nc2ccc(NC(C)=O)cc2)cc1 (stereo not given) 12.2%
Cn1c(-c2sc3cc(C(F)(F)F)cnc3c2-c2ccccc2)n[nH]c1=S -4.57%
O=C(NC1CCCCC1)c1cc([N+](=O)[O-])ccc1N1CCOCC1 0.205%
O=S(=O)(/C=C/c1ccccc1)N1CCNCC1 0.181%
COc1ccc(Cl)cc1C(=O)NNC(=S)NC1CCCC1 6.56%
CCOc1ccc(N(CC(=O)NC2CCCCCC2)S(=O)(=O)c2c(C)[nH]c(=O)[nH]c2=O)cc1 -0.37%
COc1ccc(C(=O)N/N=C2\CCS(=O)(=O)c3ccc(F)cc32)cc1OC 9.4%
O=c1c2ccccc2nc2n1C1(CCCCC1)Cc1ccccc1-2 15.3%
COC(=O)c1nc(NC(=O)c2ccc(F)cc2)n[nH]1 3%
CCOc1ccc(OCc2ccc(C(=O)N(C)c3ccccc3)o2)cc1 9.19%
CCN(CC(=O)NCc1ccco1)S(=O)(=O)c1ccc(F)cc1 -5.85%
CCc1ccnc(NC(=O)Nc2ccc(OCc3ccccc3)cc2)c1 -11.4%
CCCc1cc(=O)[nH]c2nnc(SCC(=O)Nc3nnc(SCC)s3)n12 -2.82%
Cc1cc(C(=O)OC(C)C(=O)NC2CCCCC2C)c(C)o1 (stereo not given) 3.94%
Cn1c(=N)n(CC(O)c2cccs2)c2ccccc21 (stereo not given) -12.7%
COc1ccc(C(=O)OCC(=O)NCCCc2ccccc2)cc1OC -6.5%
CC1(C)S[C@@H]2[C@H](NC(=O)COc3ccccc3)C(=O)N2C1C(=O)OCc1ccccc1 (stereo not given in full) 5.03%
Cc1ccc(CN2CCN(c3ccccc3Cl)CC2)o1 -5.3%
CC(=O)Nc1ccc(NC(=O)C(C)OC(=O)C2CC(=O)N(CCc3ccccc3)C2)cc1 (stereo not given) -2.7%
O=C(NCCCN1CCCC1=O)c1ccc(S(=O)(=O)Nc2ccccc2)cc1 4.74%
COC(=O)c1cc(S(=O)(=O)Nc2ccc(C)c(F)c2)c[nH]1 5.93%
O=C(NCc1ccccc1Cl)C1CCN(c2ncnc3c2nc2n3CCCCC2)CC1 -6.69%
COc1ccc(CCNC(=S)N2CCN(S(=O)(=O)c3ccc(F)cc3)CC2)cc1 -3.63%
COc1ccc([C@@H]2[C@@H]3C(=O)N(C(C)(C)C)C(=O)[C@@H]3[C@]3(Cc4ccccc4)C(=O)N(c4cccc(Br)c4)C(=O)N23)cc1 -4.65%
CCOc1ccc(C(=O)Nc2ccncc2)cc1 4.46%
COc1ccc(Nc2cc(Cl)ccc2C(=O)O)cn1 0.861%
O=C(c1ccc(Cl)cc1)c1ccc(OCC(O)CN2CCCCC2)cc1 (stereo not given) -7.88%
COC(=O)CCCC1=CC2=CC(=O)C(C)(OC(=O)c3cccs3)C(=O)C2=CN1c1cccc(C#N)c1 (stereo not given) 0.873%
Cc1nn(-c2ccccc2)c(-n2cccc2)c1C(=O)O -12.1%
COc1cc(OC)cc(-c2nnc(SCC(=O)Nc3ccc(C(=O)O)cc3)s2)c1 -5.1%

Activity change, negative = inhibition, active:
O=C(CS(=O)(=O)Cc1ccccc1)NCC1CCCO1 (stereo not given) -53.1%
CSC1=N/C(=C\C=C\c2cccs2)C(=O)S1 -67.1%
CC1COc2ccccc2N1C(=O)c1ccc(F)cc1 (stereo not given) -77.4%
Cn1c(=N)n(CC(O)c2ccccc2)c2ccccc21 (stereo not given) -64.8%
O=S(=O)(NCc1ccccn1)c1ccc(F)cc1 -83.2%
COc1ccc(NC(=O)/C(Cl)=C(/Cl)S(=O)Cc2ccc(C)cc2)cn1 (stereo not given) -94.7%
O=S1(=O)CC/C(=N\Nc2ccc(F)cc2)c2ccsc21 -74.8%
COc1ccc(C(=O)NC(=S)N2CCNC(=O)C2CC(=O)OC(C)C)cc1 (stereo not given) -54.5%
O=C(Nc1ccc(F)c(Cl)c1)C1CCN(S(=O)(=O)c2cccnc2)CC1 -56.8%
NS(=O)(=O)c1ccc(CNC(=O)c2cnccn2)cc1 -54.3%
CCOc1cc(/C=N/NC(=O)c2cccc(S(=O)(=O)N3CCOCC3)c2)ccc1OCC(=O)N(C)C -64.3%
Oc1ccc(Br)cc1/C=N/Nc1ccccn1 -72.1%
CCOC(=O)N1CCN(C(=S)Nc2ccc(C)cc2C)CC1 -68.8%
O=C(O)/C=C\C(=O)Nc1ccc(OCc2ccccc2)cc1 -65.7%
Cc1ccsc1C(=O)OCC(=O)c1cc(C)n(CC2CCCO2)c1C (stereo not given) -88.5%
O=C(CSc1ccccc1F)NC1CCS(=O)(=O)C1 (stereo not given) -68.8%
COc1ccc(-c2nc(-c3ccccc3)no2)c(OC)c1 -66.8%
Cc1cc(C)c2oc(C(=O)Nc3ccc(S(=O)(=O)Nc4nccc(C)n4)cc3)cc(=O)c2c1 -70.7%
Cc1ccc(-n2c(=O)cc(N3CCN(Cc4ccccc4)CC3)[nH]c2=O)cc1 -57.4%
